Screening results (PubChem)
Rows were chosen to be rich in hits. Some 2.8% of all compounds tested hit in one or more screens of this group.
KDM5B inhibitor: KDM5B demethylase inhibition; Q9UGL1; KDM5B demethylase, FDH-coupled NADH fluorescence (FDH is formaldehyde dehydrogenase); Potency, µM (top dose mostly 57.7 µM), usual class: inhibitors; 220,000 compounds, 2.6% hits; note: potency is the fitted concentration of half-maximal effect; 0% is about no effect; nearly all actives have a fitted effect of over 70% in size
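Inhibition is measured as reduced NADH fluorescence generation from FDH coupling to formaldehyde release. Truncated KDM5BΔAP at 200 nM final acts on H3K4me3 peptide (12.5 µM in substrate mix) in pH 7.5 HEPES buffer with Tween-20, 30 min, room temperature.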
SNCA expr inh: SNCA gene expression inhibition; HEK-293 SNCA-luciferase knock-in, luminescence, 24 h; Potency, µM (top dose mostly 57.2 µM), for the others: at the highest dose activity change, negative = inhibition, usual class: inhibitors; 140,000 compounds, 0.17% hits; AID 1671194;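 note: potency is the fitted concentration of half-maximal effect; plate controls were DMSO cells for no effect and cell-free wells for full effect; nearly all actives have a fitted effect of over 45% in size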
HEK293 viab: counter-screen for SNCA expression inhibitors: cell viability. Potency, µM (doses to about 57.1 µM), for the others: at the top dose activity change, negative = cytotoxicity, most hits filed as cytotoxic. AID 1671193. HEK-293-SNCA-luc viability, GF-AFC fluorescence, 24 h. 150,000 compounds, 0.12% hits;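 note: potency is the fitted concentration of half-maximal effect; 0% = DMSO-treated cells and -100% = medium-only wells without cells; nearly all actives have a fitted effect of over 30% in size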
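Cytotoxicity counterscreen: after 24 h compound treatment of genome-edited SNCA-luciferase HEK-293 cells, live-cell protease substrate GF-AFC read by fluorescence after 30 min; activity scaled between DMSO (0%) and medium-only (-100%), curves Hill-fitted.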
IP6K1 inhibitor: inhibitors of human IP6K1 | IP6K1 kinase, ADP-Glo luminescence, 2 h; hits give low values | activity change, % (series mostly up to about 58 µM) | 140,000 compounds, 0.81% hits | Q92551 | AID 1645851; in the data active = activity change below about -25%; note: % is set by controls: 0 for no effect and ±100 for the full control effect
Target sequence (Q92551 whole entry, looked up): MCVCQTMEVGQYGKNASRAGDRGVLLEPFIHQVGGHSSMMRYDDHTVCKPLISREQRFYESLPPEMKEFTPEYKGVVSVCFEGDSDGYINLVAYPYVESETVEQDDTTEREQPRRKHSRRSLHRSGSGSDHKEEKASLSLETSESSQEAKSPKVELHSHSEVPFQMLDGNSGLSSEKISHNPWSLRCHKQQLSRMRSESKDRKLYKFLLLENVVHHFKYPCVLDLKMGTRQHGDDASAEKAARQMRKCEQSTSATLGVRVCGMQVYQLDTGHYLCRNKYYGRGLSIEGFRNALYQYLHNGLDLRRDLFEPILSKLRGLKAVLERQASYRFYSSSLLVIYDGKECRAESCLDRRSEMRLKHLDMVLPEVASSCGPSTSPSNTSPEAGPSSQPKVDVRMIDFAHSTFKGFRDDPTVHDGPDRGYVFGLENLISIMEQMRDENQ
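ADP-Glo luminescence measures ADP made by human IP6K1 during a 2 h RT reaction with ATP/IP6 (mix at 1.3 mM/130 uM); top library doses 57.5 and 19.1 uM final.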
The depositor's hits bear a star; i = inactive; ? = inconclusive; . = not tested or not shown; ! = not confirmed by another sample; [ ] = another dose, or the depositor's remark. Unless noted, calls come from the whole dose curve; as a rule, active = well fitted curve in the direction sought with a large enough effect; inconclusive = small, poorly fitted or top-dose-only effect, or another doubt; inactive = no such curve, though single readings can be large; an effect the other way counts as inactive or inconclusive.

SMILES | KDM5B inhibitor | SNCA expr inh | HEK293 viab | IP6K1 inhibitor
N[C@@H](Cc1ccccc1)c1nnc(SCc2ccc(Cl)c(Cl)c2)o1 | i | . | . | .
O=C(CCc1ccc(-c2ccc(Cl)cc2)[nH]1)N[C@@H]1C[C@@H]2OCC[C@@H]21 | 31.6µM* | 13.5% | -6.5% | 1.0
CN(CCC(O)c1ccccc1)c1nccc(-c2cccnc2)n1 (stereo unspecified) | 28.2µM* | ? | -3.9% | 2.2
O=C(CSc1nnc2ccccn12)c1ccc(F)c(F)c1 | i | . | . | .
Cc1ccc(-c2nc(Cn3c(=O)c(C#N)cn(C4CC4)c3=O)co2)c(C)c1 | i | . | . | .
CC(NC(=O)C1CCCC1)c1ccc(Cl)c(Cl)c1 (stereo unspecified) | i | . | . | .
COC[C@@H]1CN(c2ncccn2)C[C@H]1C(=O)N(C)Cc1cn(C)nc1C | 14.1µM* | -4.0% | -3.2% | 6.6
CN1CCN(c2ncnc3ccc(-c4ccc(C(=O)N(C)C)cc4)cc23)CC1 | . | 50.0% | -12.2% | .
COc1ccc(NC(=O)CSc2nc3c(=O)[nH]cnc3n2C)c(OC)c1 | i | . | . | .
COc1cccc(CN2C(=O)CCCCC2C(=O)NCc2cn[nH]c2C)c1 (stereo unspecified) | i | -27.5% | 2.3% | 6.7
c1ccc(-c2nc3ccccc3s2)cc1 | i | . | . | .
COc1cccc(CNC(=O)Cn2c(N3CCc4ccccc4C3)nc(C)cc2=O)c1 | 35.5µM* | ? | -19.2% | 10.9
COCCCNC(=O)C1CCCN(Cc2ccncc2)CCC(=O)NCC1 (stereo unspecified) | 25.1µM* | ? | -15.0% | -5.4
COc1ccc(CCC(=O)N[C@@H]2CN(c3ncccn3)C[C@H]2CO)cc1 | 22.4µM* | -6.1% | 1.7% | 12.9
COc1ccccc1-c1cc(-c2ccsc2)c2onc(C)c2n1 | 28.2µM* | -1.0%[87.6 µM] | 3.8%[87.6 µM] | -9.5
CN(C)c1ccc(C(=O)N2CCN(c3nnc4ccccn34)CC2)cc1 | 17.8µM* | -11.4% | 1.3% | -8.3
C#CCNC(=O)c1nc(-c2c(C)cccc2C)c2ccccn12 | 39.8µM* | 23.4%[87.6 µM] | 7.3%[87.6 µM] | 5.3
CC(C)(C)c1nc(C(=O)N2CCCC2)n2ccccc12 | 112µM* | ? | -9.2%[87.6 µM] | -5.1
O=C(c1ccccc1)N1CCC(N2CCCOC2=O)CC1 | i | 7.7%[87.6 µM] | 6.3%[87.6 µM] | -14.5
CCNC(=O)NCc1ccc(C(=O)OC)cc1 | i | . | . | .
O=C(NC1CCCCNC1=O)c1cc(-c2ccco2)on1 (stereo unspecified) | i | . | . | .
COCc1nc2nc(-c3ccccc3)c(-c3ccccc3OC)cc2n1C | ? | -4.3%[87.6 µM] | -0.2%[87.6 µM] | 4.6
CC(Oc1ccc(F)cc1)C(=O)N1CCN(Cc2nc(N)c3ccccc3n2)CC1 (stereo unspecified) | i | . | . | .
CCOc1cc(C#N)ccc1OCc1nc(-c2ccc(Br)cc2)no1 | i | . | . | .
COc1cccc(-c2c(C(=O)N3CCCCC3)nc3sccn23)c1 | . | 8.9% | -4.2% | 15.6
SMILES | KDM5B inhibitor | SNCA expr inh | HEK293 viab | IP6K1 inhibitor
CCc1c(C)nn(CC(=O)NC2CCCN(c3ncccn3)C2)c1C (stereo unspecified) | 20µM* | 10.1% | 3.3% | 6.9
O=C(NCCc1ccc(Cl)cc1)c1nc2sccn2c1Br | i | 21.4% | 2.8% | -8.4
COCc1ccc2c(c1)c(OC(C)(C)C(=O)NCC1CCOCC1)nn2CCC(C)C | 35.5µM* | -26.5%[87.6 µM] | -6.2%[87.6 µM] | 5.2
COc1ccc(C(=O)N2CCC(N3CCCNC3=O)CC2)cc1 | i | -0.9%[87.6 µM] | 14.5%[87.6 µM] | 13.8
Cc1ccc(C(=O)NCCc2cccnc2)cc1 | i | . | . | .
COCCNC(=O)c1ccc(-c2ncc3cnc(-c4cccc(F)c4)cn23)cc1 | 35.5µM* | -17.7%[87.6 µM] | -6.8%[87.6 µM] | -15.1
COc1ccc(-n2cc(CN3CCCC(O)C3)c(-c3cccc(F)c3)n2)cc1 (stereo unspecified) | 22.4µM* | 66.8% | ? | -1.2
CC1(C(=O)NCc2ccco2)CN(Cc2ccccc2)Cc2ccc(N3CCOCC3)nc21 (stereo unspecified) | 15.8µM* | ? | -29.6% | 26.5
c1cncc(-c2cc(-c3cccc4cc[nH]c34)cn3cncc23)c1 | 35.5µM* | -11.1%[87.6 µM] | -7.8%[87.6 µM] | -15.2
O=C(NC1CCCCCCC1)C1CCN(Cc2nc(-c3ccccc3)no2)CC1 | i | . | . | .
O=C(NCc1ccc(F)cc1)c1nc(-c2cccnc2)c2ccccn12 | 112µM* | -0.3% | -17.8% | -5.8
CN(Cc1ccccc1C(F)(F)F)CC1CC1 | i | ? | -10.9%[87.6 µM] | -5.4
Cc1ccc(CN2CC3ON=C(C(=O)O)C3C2)cc1 (stereo unspecified) | ? | ? | 5.3%[87.6 µM] | 4.4
CCN1CCN(CCNC(=O)c2nnn3cc(-c4ccccc4)[nH]c(=O)c23)CC1 | 28.2µM* | 0.1% | -2.3% | -13.7
Cc1cn2nc(C(=O)NCC(C)C)cc2c(N2CCCC2)n1 | 28.2µM* | -0.4% | 6.3% | 14.0
Cn1cnc(C(=O)N[C@@H]2CN(c3ncccn3)C[C@H]2CO)c1 | 28.2µM* | 5.2% | 7.5% | 1.3
CCc1cccc(C)c1NC(=O)c1nn(CC)c(=O)c2ccccc12 | i | . | . | .
O=C(c1ccccc1)N1CCN(C(=O)c2ccc3c(c2)OCO3)CC1 | i | . | . | .
O=C1CO[C@H]2CN(c3ncccn3)C[C@H]2N1Cc1ccncc1 | 39.8µM* | 5.7%[87.6 µM] | 0.7%[87.6 µM] | -1.3
CCN1CCN(c2ccc(NC(=O)c3cccc(NC(=O)c4cccs4)c3)cc2)CC1 | i | . | . | .
CSCc1noc(CNC(=O)c2ccc(-c3ccccc3Cl)o2)n1 | 31.6µM* | -2.9% | 18.5% | 20.5
Cc1ccc(-c2nnc([C@H]3CCN(C(C)C)C3)o2)cc1 | 31.6µM* | 89.1%[87.6 µM] | 0.7%[87.6 µM] | 8.4
COC1C(=O)N(c2cccc(F)c2)C12CCN(S(=O)(=O)c1cccs1)CC2 (stereo unspecified) | i | -10.5% | 0.4% | -0.3
c1ccc(-c2cc3c(cn2)NCCN(CC2CC2)C3)cc1 | 35.5µM* | 78.4%[87.6 µM] | -24.3%[87.6 µM] | -6.7
O=C(CCc1ccnc(N2CCCC2)c1)NCc1ccccc1Cl | ? | 20.8% | 2.5% | 15.6
N#Cc1ccc(CN2CCCC3(CC(c4cccc(C(F)(F)F)c4)=NO3)C2)cc1 (stereo unspecified) | i | 4.4% | -0.1% | 0.0
O=C(NCc1nnc2cc(-c3nc(C4CC4)no3)ccn12)c1ccccc1Cl | 22.4µM* | -29.1% | -4.5% | 35.7
COc1cccc(NC(=O)c2c(C)oc3ccn(Cc4ccc(F)cc4)c(=O)c23)c1 | ? | -12.6% | -28.3% | 1.0
Cc1cc2ncc(C(=O)NCc3cccc(Cl)c3)cn2n1 | . | ? | -10.8%[87.6 µM] | -4.9
O=C(NCc1ccc(F)cc1)c1cc(Br)cn2ccnc12 | 31.6µM* | 93.7% | 4.8% | 9.7
